Measurements: PubChem BioAssay (EPA / NIEHS)
Records with an inconclusive call do not appear. Where a structure was tested more than once in an assay, its records may differ in their call. Calls of active or inactive are those of the source. The calls were made as follows, unless noted: active = hit-call score of the fitted dose curve at least 0.9, where 1 is the maximum; inactive = score below 0.9.

What was measured:
[1] = CCTE_Shafer_MEA_dev_bursting_electrodes_number: CCTE's Neural Network Formation Assay for Number of Bursting Electrodes, Shafer Lab (AID 2284043; active = hit-call score of the fitted dose curve at least 0.9, where 1 is the maximum;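 as to AC50: potency is for loss of bursting electrodes relative to DMSO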)
Summary of the method: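 Counted: electrodes with burst rate ≥1 per 2 min in each well. Cells: primary rat cortex, 1.5 x 10^5/well, on 16-electrode MEA wells. Exposure: DIV 0–12, compound renewed DIV 5 and 9. Recording days 5, 7, 9, 12; AUC vs DMSO baseline.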

[2] = CCTE_Shafer_MEA_dev_per_burst_interspike_interval: CCTE's Neural Network Formation Assay for Burst Interspike Interval, Shafer Lab (AID 2284044);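 also: mean spike spacing inside bursts as AUC over recordings on days 5 7 9 12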;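 as to AC50: potency for a decrease of within-burst interspike interval below DMSO level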
Summary of the method: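 Spontaneous activity of maturing rat cortical networks is recorded on DIV 5, 7, 9 and 12 under chronic compound exposure beginning at plating. Endpoint: burst interspike interval well-mean, collapsed into trapezoidal AUC and fitted in the negative direction relative to DMSO.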

[3] = CCTE_Shafer_MEA_dev_burst_duration_mean: CCTE's Neural Network Formation Assay for Mean Burst Duration, Shafer Lab (AID 2284045);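 as to AC50: curve fitted for loss meaning shorter burst duration than DMSO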
Summary of the method: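 Network-formation assay in primary rat cortical neurons; treatment spans twelve days of development. Mean burst duration per well is integrated by trapezoidal AUC and fitted in the loss-of-signal direction against DMSO baseline.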

[4] = CCTE_Shafer_MEA_dev_interburst_interval_mean: CCTE's Neural Network Formation Assay for Mean Interburst Interval, Shafer Lab (AID 2284046);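 also: well-mean interburst interval of bursting electrodes as AUC over four recording days; curve fitted for decrease in interburst interval relative to DMSO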
Summary of the method: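 Rat cortical neurons, 1.5 x 10^5 cells/well, 48-well MEA; compound from day 0 through DIV 12, media and treatment renewed DIV 5/9. Recordings DIV 5, 7, 9, 12; well-mean interburst interval → trapezoidal AUC, loss direction vs DMSO.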

[5] = CCTE_Shafer_MEA_dev_inter_network_spike_interval_mean: CCTE's Neural Network Formation Assay for Mean Inter-network Spike Interval, Shafer Lab (AID 2284047)
Summary of the method: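 Primary rat cortical neurons on PEI-coated 48-well MEAs (16 electrodes/well) were exposed from plating day 0 to DIV 12, with dosing renewed at DIV 5 and 9. Recordings at DIV 5, 7, 9, 12 were collapsed by trapezoidal AUC, loss-of-signal fit vs DMSO.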

[6] = CCTE_Shafer_MEA_dev_network_spike_number: CCTE's Neural Network Formation Assay for Number of Network Spikes, Shafer Lab (AID 2284048);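 also: synchronized bursts across electrodes counted on days 5 7 9 12 and integrated as AUC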;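 as to AC50: fit as a loss of signal meaning fewer network spikes than DMSO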
Summary of the method: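 Extracellular recordings from 16-electrode wells track network formation in rat cortical cultures under continuous treatment from plating. The endpoint is network spike number, expressed as AUC across DIV 5–12 relative to DMSO vehicle.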

[7] = CCTE_Shafer_MEA_dev_network_spike_peak: CCTE's Neural Network Formation Assay for Mean Number of Electrodes in Network Spike, Shafer Lab (AID 2284049);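 as to AC50: fitted for loss of signal meaning fewer electrodes in network spikes than DMSO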
Summary of the method: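 Continuous 12-day exposure of rat cortical cultures, starting at plating, on MEA plates. Endpoint: electrodes participating in network-spike peaks, AUC across DIV 5–12, DMSO as negative control.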

[8] = CCTE_Shafer_MEA_dev_spike_duration_mean: CCTE's Neural Network Formation Assay for Mean Spike Duration, Shafer Lab (AID 2284051);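 also: mean network spike duration pooled as area under curve over DIV 5 to 12 recordings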;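 as to AC50: potency for a decrease in mean network spike duration versus DMSO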
Summary of the method: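 Rat cortical primary cultures, 48-well MEA (16 electrodes/well); compound from plating, renewed DIV 5, 9. Network spike duration (AxIS adaptive detector) recorded DIV 5/7/9/12, combined as trapezoidal AUC; loss direction vs DMSO.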

[9] = CCTE_Shafer_MEA_dev_network_spike_duration_std: CCTE's Neural Network Formation Assay for Standard Deviation of Network Spike Duration, Shafer Lab (AID 2284052);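 also: area under curve of spike duration SD across recording days 5 to 12; hits are decreases in network spike duration SD versus DMSO vehicle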
Summary of the method: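 Rat cortical cultures, 1.5 x 10^5 cells/well, exposed continuously from plating to DIV 12 with media/compound renewal at DIV 5, 9. Spontaneous activity recorded DIV 5/7/9/12, AxIS adaptive spike detector; AUC across days; negative direction vs DMSO.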

[10] = CCTE_Shafer_MEA_dev_per_network_spike_spike_number_mean: CCTE's Neural Network Formation Assay for Mean Number of Spikes in a Network Spike, Shafer Lab (AID 2284053)
Summary of the method: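 Rat cortical primary cultures on 48-well MEA; compound from day 0, re-dosed with full media change DIV 5, 9. Recorded DIV 5, 7, 9, 12; spikes in 0.05 s window at network-spike peak ÷ total network spikes; AUC; loss vs DMSO.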

[11] = CCTE_Shafer_MEA_dev_per_network_spike_spike_percent: CCTE's Neural Network Formation Assay for Percent of Spikes in a Network Spike, Shafer Lab (AID 2284054)
Summary of the method: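 Developing networks of rat cortical neurons are dosed at day 0 and recorded extracellularly four times up to day 12. The endpoint is the area under the curve of percent spikes in network spikes, fitted in the negative direction relative to DMSO.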

[12] = CCTE_Shafer_MEA_dev_LDH: CCTE's Lactate Dehydrogenase Assay for Cytotoxicity in the Neural Network Formation Assay, Shafer Lab (AID 2284068; active = hit-call score of the fitted dose curve at least 0.9, where 1 is the maximum;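 also: exposure for twelve days from plating with re-dosing on DIV 5 and 9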)
Summary of the method: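 Rat cortical primary neurons, MEA culture; dosing day 0–12, full medium plus compound exchange DIV 5, 9. Read-out: LDH enzyme activity, spectrophotometric. DMSO = negative control/baseline; signal loss → cytotoxicity.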

[13] = CCTE_Shafer_MEA_dev_AB: CCTE's Alamar Blue Assay for Cytotoxicity in the Neural Network Formation Assay, Shafer Lab (AID 2284083; active = hit-call score of the fitted dose curve at least 0.9, where 1 is the maximum;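 also: resazurin reduction fluorescence as viability of cultured neurons; twelve days of exposure from plating with re-dosing on DIV 5 and 9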)
Summary of the method: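 Rat cortical primary cultures, 1.5 x 10^5 cells/well on MEA; continuous compound exposure over 12 days of network development, re-dosed with full medium change DIV 5 and 9. Alamar Blue fluorescence; loss of signal = cytotoxicity vs DMSO baseline.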

[14] = CCTE_Shafer_MEA_dev_mutual_information_norm: CCTE's Neural Network Formation Assay for Mutual Information Normalization, Shafer Lab (AID 2284091);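 as to AC50: mutual information between electrodes summarised as area under curve across four recording days; potency is for a decrease in mutual information relative to DMSO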
Summary of the method: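 Exposure of primary rat cortical neurons began at plating and ran to DIV 12, with full media and treatment renewal after DIV 5 and 9 recordings. Mutual information AUC (DIV 5–12) was analysed for loss versus DMSO.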

[15] = CCTE_Shafer_MEA_dev_correlation_coefficient_mean: CCTE's Neural Network Formation Assay for Mean Correlation Coefficient, Shafer Lab (AID 2284093);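 as to AC50: well mean pairwise spike train correlation integrated as AUC over recording days 5 to 12; potency fitted for loss of correlation relative to DMSO vehicle wells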
Summary of the method: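 Rat cortical cultures, 1.5 x 10^5 cells/well, dosed from day 0 for 12 days. Spontaneous spikes recorded DIV 5/7/9/12; electrode-pair correlation coefficients averaged, AUC taken. Fit in loss direction vs DMSO.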

DIO2 (gene 1734) = experiment: CCTE_GLTED_hDIO2: CCTE's human Deiodinase 2 (DIO2) Inhibition Assay, Great Lakes Toxicology and Ecology Division (GLTED) Lab (AID 2284050; active = hit-call score of the fitted dose curve at least 0.9, where 1 is the maximum)
Summary of the method: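 Inhibition is judged by reduced iodide release: uninhibited human DIO2 frees iodide from substrate over 3 h, measured afterward by Sandell-Kolthoff colorimetry. Iodinated chemicals or nitrite, iron and thiocyanate may interfere.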

DIO3 (gene 1735) = experiment: CCTE_GLTED_hDIO3: CCTE's human Deiodinase 3 (DIO3) Inhibition Assay, Great Lakes Toxicology and Ecology Division (GLTED) Lab (AID 2284055; active = hit-call score of the fitted dose curve at least 0.9, where 1 is the maximum;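 also: potency is for inhibition seen as loss of released iodide signal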)
Summary of the method: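 Human type 3 deiodinase, expressed via adenovirus system, was exposed to test chemicals for 3 hours in a cell-free format. Released iodide was then determined spectrophotometrically by Sandell-Kolthoff; plates ran in triplicate.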

[16] = UKN2_HCS_IMR90_neural_migration: University of Konstanz (UKN) Leist Lab Neural Crest Cell Migration Assay in human induced IMR90 Pluripotent Stem Cells (UKN2) (AID 2284204); conditions: actives raise or lower the signal
Summary of the method: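 Using a 96-well stopper format with PLO/laminin/fibronectin coating, neural crest cells from iPSC migrate in cytokine-supplemented N2-S medium; after 24 h, chemicals are applied for a further 24 h, then cells are imaged after dye staining.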

[17] = IUF_NPC1b_proliferation_BrdU_72hr: Leibniz Research Institute for Environmental Medicine (IUF) 72-hour Neural Progenitor Cell Bromodeoxyuridine (BrdU) Proliferation Assay (NPC1b) (AID 2284207)
Summary of the method: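 Neural progenitor spheres of human fetal origin are treated for three days; BrdU added for the last 16 h is quantified by luminescence ELISA, with DMSO as baseline and EGF/FGF omission as positive control.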

[18] = CCTE_Shafer_MEA_acute_LDH: CCTE's Lactate Dehydrogenase Assay for Cytotoxicity in the Neural Acute Assay, Shafer Lab (AID 2284086; active = hit-call score of the fitted dose curve at least 0.9, where 1 is the maximum;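 also: active means LDH release rises above DMSO vehicle level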)
Summary of the method: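 Medium collected from MEA wells of primary rat cortical cultures (DIV 13 or 15) immediately after 40 min chemical exposure is assayed spectrophotometrically for lactate dehydrogenase activity. Endpoint fitted in positive direction versus DMSO.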

Measured: AC50

O=P(O)(O)OCCC(F)(F)C(F)(F)C(F)(F)C(F)(F)C(F)(F)C(F)(F)F
active: [1] 0.1 µM | [12] 21.5 µM | [13] 24.7 µM
not listed: DIO2 (gene 1734) | DIO3 (gene 1735) | [16] | [17] | [18]
inactive: all other assays above

OCC(F)(F)C(F)(F)C(F)(F)C(F)F
not listed: [1] | DIO2 (gene 1734) | DIO3 (gene 1735) | [16] | [17] | [18]
inactive: all other assays above

O=C(O)C(F)(F)C(F)(F)C(F)(F)C(F)(F)C(F)(F)C(F)(F)C(F)(F)C(F)(F)C(F)(F)C(F)F
active: DIO2 (gene 1734) 59.3 µM | DIO3 (gene 1735) 138 µM
not listed: [1] | [16] | [17] | [18]
inactive: all other assays above

N=C(N)C(F)(F)C(F)(F)C(F)(F)C(F)(F)C(F)(F)C(F)(F)C(F)(F)F
active: [7] 26.8 µM | [12] 24.5 µM | [13] 23.9 µM | [15] 15 µM
not listed: DIO2 (gene 1734) | DIO3 (gene 1735) | [16] | [17] | [18]
inactive: all other assays above

C=CC(=O)OCC(F)(F)C(F)(F)C(F)(F)C(F)(F)COC(=O)C=C
active: [1] 2.08 µM | [2] 4.18 µM | [3] 2.87 µM | [4] 4.2 µM | [6] 2.28 µM | [7] 4.19 µM | DIO2 (gene 1734) 12.8 µM | [8] 7.64 µM | [10] 4.18 µM | [11] 4.37 µM | DIO3 (gene 1735) 32.8 µM | [12] 4.28 µM | [13] 4.78 µM | [14] 2.2 µM | [15] 4.1 µM
inactive: [5] | [9]

COC(=O)CCC(F)(F)C(F)(F)C(F)(F)C(F)(F)F
not listed: [1] | [13] | DIO2 (gene 1734) | DIO3 (gene 1735) | [16] | [17] | [18]
inactive: all other assays above

O=S(=O)(OCCOC(F)(F)F)C(F)(F)F
not listed: [1] | [12] | [13] | DIO2 (gene 1734) | DIO3 (gene 1735) | [16] | [17] | [18]
inactive: all other assays above

c1ccc(B(c2ccccc2)c2ccccc2)cc1
active: DIO2 (gene 1734) 57.7 µM | DIO3 (gene 1735) 100 µM

CC(CCl)OP(=O)(OC(C)CCl)OC(C)CCl (configuration not stated)
active: [7] 50 µM | [8] 50 µM | [10] 50 µM | [11] 50 µM | [12] 50 µM
inactive: [1] | [2] | [3] | [4] | [5] | [6] | [7] | [8] | [9] | [10] | [11] | [12] | [13] | [14] | [15] | [16] | [17]

CCN(Cc1cccc(S(=O)(=O)O)c1)c1ccc(C(=C2C=CC(=[N+](CC)Cc3cccc(S(=O)(=O)O)c3)C=C2)c2ccc(O)cc2S(=O)(=O)[O-])cc1
active: DIO2 (gene 1734) 48.5 µM | DIO3 (gene 1735) 51.3 µM

O=S(=O)(OCC(F)F)C(F)(F)F
not listed: [13] | DIO2 (gene 1734) | DIO3 (gene 1735) | [16] | [17] | [18]
inactive: all other assays above

OCC(F)(F)C(F)(F)C(F)(F)C(F)(F)C(F)(F)C(F)F
not listed: DIO2 (gene 1734) | DIO3 (gene 1735) | [16] | [17] | [18]
inactive: all other assays above

CCCCC(CC)COP(=O)(O)OCC(CC)CCCC (configuration not stated)
inactive: [18]

O=C(O)C(F)(F)C(F)(F)C(F)F
not listed: [13] | DIO2 (gene 1734) | DIO3 (gene 1735) | [16] | [17] | [18]
inactive: all other assays above
